Laboratory results taken from PubChem BioAssay AID2553 (Johns Hopkins Ion Channel Center, 2010).
Among all 310,000 compounds or so, about 3,300 (1.1%) were called active.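 Rule for the calls: active = B-score under library mean minus 3 SD, initial fluorescence not abnormally high, positive integrated signal ratio; inactive = the rest.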 The list comes from a sample in which actives are over-represented; it also holds similar structures and randomly drawn compounds.

molecular target: Short transient receptor potential channel 6 (Mus musculus) (UniProt Q61143); assay: mouse TRPC6 channel inhibitors, primary screen, cell-based, HEK293, membrane potential dye (AID 2553); details: ACh-evoked depolarization, at 10 µM; active compounds read low;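 for B-score: B-score derived from integrated fluorescence ratio over the kinetic read; more negative B-score means stronger inhibition of depolarization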
Sequence (Q61143 whole entry, looked up): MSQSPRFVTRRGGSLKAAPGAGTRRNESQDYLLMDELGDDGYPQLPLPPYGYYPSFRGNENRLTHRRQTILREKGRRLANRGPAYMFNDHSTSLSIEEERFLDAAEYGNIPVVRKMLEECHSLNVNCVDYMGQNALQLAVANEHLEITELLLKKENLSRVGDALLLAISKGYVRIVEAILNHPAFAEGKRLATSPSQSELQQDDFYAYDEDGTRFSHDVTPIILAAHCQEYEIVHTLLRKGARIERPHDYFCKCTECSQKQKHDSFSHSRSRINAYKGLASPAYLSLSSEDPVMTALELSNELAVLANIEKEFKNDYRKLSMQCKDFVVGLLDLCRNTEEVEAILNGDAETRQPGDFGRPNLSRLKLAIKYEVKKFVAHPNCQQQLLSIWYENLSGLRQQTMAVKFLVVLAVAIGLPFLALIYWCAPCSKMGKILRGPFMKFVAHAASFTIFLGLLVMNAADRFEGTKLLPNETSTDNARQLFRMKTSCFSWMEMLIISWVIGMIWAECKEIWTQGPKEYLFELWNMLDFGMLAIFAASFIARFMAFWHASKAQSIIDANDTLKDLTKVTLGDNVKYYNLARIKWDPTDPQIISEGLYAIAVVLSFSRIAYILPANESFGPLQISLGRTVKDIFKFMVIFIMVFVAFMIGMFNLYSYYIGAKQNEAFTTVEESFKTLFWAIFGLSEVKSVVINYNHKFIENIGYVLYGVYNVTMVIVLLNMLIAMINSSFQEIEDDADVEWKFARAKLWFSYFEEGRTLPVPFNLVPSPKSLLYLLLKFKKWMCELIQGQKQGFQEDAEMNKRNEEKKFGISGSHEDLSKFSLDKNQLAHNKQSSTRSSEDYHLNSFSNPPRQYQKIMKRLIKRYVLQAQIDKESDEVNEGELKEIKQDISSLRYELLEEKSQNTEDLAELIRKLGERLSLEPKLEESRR

| Compound | B-score |
| --- | --- |
| CCOC(=O)C1=C(CN2CCc3ccccc32)NC(=O)NC1c1ccc(Cl)cc1 (configuration not stated) | inactive |
| Cc1ccc2[nH]cc(CCNC(=O)C3CCCCC3)c2c1 | inactive |
| O=C(NCCCn1ccnc1)C(=O)NCC1OCCN1S(=O)(=O)c1cc(F)ccc1F (configuration not stated) | inactive |
| O=C(CNCCC1=CCCCC1)Nc1ccccc1N1CCCCCC1 | inactive |
| CC(C)N1CCC(N2CCN(Cc3cccnc3)CC2CCO)CC1 (configuration not stated) | inactive |
| Cc1cc2oc3ccc(NCCC4CCCN4C)cc3c(=O)c2cc1C (configuration not stated) | -9.21 (active) |
| Cc1ccccc1N1C(=O)C2ON(c3ccccc3)C(c3ccncc3)C2C1=O (configuration not stated) | inactive |
| CCCCCOC(=O)c1ccc(N2C(=O)C3C4C=CC(C4)C3C2=O)cc1 (configuration not stated) | inactive |
| Cc1ccc(NC2CCCN(C(=O)CCC3(C)CC3)C2)cc1C (configuration not stated) | -5.8 (active) |
| O=C(CN(C(=O)CCC(=O)Nc1nccs1)c1ccc(F)cc1)NCc1ccc2c(c1)OCO2 | inactive |
| CCc1nnc(NC(=O)CSc2nnnn2-c2cccc(C(C)=O)c2)s1 | inactive |
| O=S1(=O)CCOC[C@H](CC2CCCCC2)N1Cc1ccc(F)cc1 | inactive |
| CCc1c(O)nc(SCC(=O)Nc2ccccc2)n(C(C)CC)c1=O (configuration not stated) | inactive |
| CCC(C)NCCOCCOc1ccc(Br)cc1C (configuration not stated) | -5.27 (active) |
| CCCCOc1ccc(CSC(=N)N)cc1[N+](=O)[O-] | -6.92 (active) |
| CCC(C)(C)NC(=O)CN(C(=O)CCC(=O)Nc1nccs1)c1ccc2c(c1)OCO2 | -5.2 (active) |
| CCCCn1c(=O)c(C(C)=O)c(O)c2ccccc21 | inactive |
| COc1c(C=O)c(CCN(C)C(=O)c2ccc(F)cc2)cc2c1OCO2 | inactive |
| O=S(=O)(c1cccc(Cn2nnc(-c3ccc(F)cc3)n2)c1)N1CCOCC1 | -5.77 (active) |
| CC(C)(C)n1nnnc1C(c1ccc(Cl)cc1)N1CCSCC1 (configuration not stated) | inactive |
| COc1ccc(S(=O)(=O)NCCOc2ccccc2)cc1F | inactive |
| Cc1cccc(-[n+]2c(-c3cccc(Br)c3)[nH]c3nc4ccccc4nc32)c1 | -6.45 (active) |
| CCOc1ccccc1N1CCN(C(=O)c2ccc3[nH]c(C)c(C)c3c2)CC1 | inactive |
| CCOc1ccc(/C(O)=C2/C(=O)C(=O)N(Cc3cccnc3)C2c2ccc(N(C)C)cc2)c(C)c1 (configuration not stated) | -6.27 (active) |
| CC(C)c1cc(C(=O)N/N=C/c2ccoc2)c(O)c(C(C)C)c1 | inactive |
| COc1ccc(NC(=O)CSc2nc(SC)ns2)c(OC)c1 | inactive |

| Compound | B-score |
| --- | --- |
| O=C(NN1C(=O)C2C3C=CC(C3)C2C1=O)c1ccco1 (configuration not stated) | inactive |
| COc1ccc(C(=O)N2CCc3cc(OC)c(OC)cc3C2c2cccc([N+](=O)[O-])c2)cc1 (configuration not stated) | inactive |
| COC(=O)[C@@H]1C[C@H]2CC[C@H](O)C[C@H]2N1Cc1ccc(N2CCN(C)CC2)cc1 | inactive |
| CC1=C[C@H]2Cc3cc(C)cc(C)c3S(=O)(=O)[C@@H]2C=C1 | inactive |
| CCC(=O)c1ccc(N2CCN(C(=O)c3cc([N+](=O)[O-])ccc3F)CC2)c(F)c1 | inactive |
| COC(=O)c1sccc1-n1cccc1C(=O)C(=O)N1CCCCC1 | inactive |
| COCC(=O)Nc1cc(C(=O)OC)cc(C(=O)OC)c1 | inactive |
| CC(=O)N1CCC(N(C(=O)Nc2ccc(Cl)cc2)C(C)C)CC1 | inactive |
| O=C(COc1ccccc1)Nc1ccc(N2CCN(C(=O)c3cccs3)CC2)cc1 | inactive |
| Nc1ccc(C(=O)N2CCN(S(=O)(=O)c3ccc(Cl)cc3)CC2)cc1[N+](=O)[O-] | -5.95 (active) |
| O=C(CCCN1C(=O)c2cccc3cccc(c23)C1=O)N1CCN(Cc2ccc3c(c2)OCO3)CC1 | -6.03 (active) |
| COc1ccc(Cn2c(=O)cc(C)[nH]c2=S)cc1 | inactive |
| c1ccc2c(c1)OCCOCCOCCO2 | inactive |
| O=S(=O)(NCc1ccc(Cl)cc1Cl)c1cccs1 | inactive |
| COc1ccc(NC(=O)CCS(=O)(=O)c2cc3c(cc2Cl)NC(=O)CO3)cc1OC | inactive |
| Cc1ccccc1Cn1c(=O)[nH]c2ccccc21 | inactive |
| COc1ccc2[nH]cc(CCN3C(=O)c4ccc(C(=O)O)cc4C3=O)c2c1 | inactive |
| Cc1cc(NC(=O)C(C)SCC(=O)Nc2ccccc2N2CCCCC2)no1 (configuration not stated) | inactive |
| NS(=O)(=O)c1ccc(CCNC(=O)CCCn2c(SCC(=O)N3CCCC3)nc3ccsc3c2=O)cc1 | inactive |
| CCc1nc(NCCO)c(C#N)c2c1CCCC2 | inactive |
| O=S(=O)(Cc1ccccc1)c1nc2ccccc2n1Cc1ccccn1 | inactive |
| CSc1nnc(-c2ccc(C(F)(F)F)cn2)o1 | inactive |
| Cc1ccc(CN2CCN(Cc3ccc4ncccc4c3)CC2CCO)cc1 (configuration not stated) | inactive |
| Cc1cc(Nc2ccc(Cl)cc2)nc(N2CCOCC2)n1 | inactive |
| CCCn1nc(NC(=O)C(C)C)c2cc3cc(OC)ccc3nc21 | inactive |
| CCC1=NN(C(=O)Cc2ccc([N+](=O)[O-])cc2)C(O)(c2ccc(Br)cc2)C1 (configuration not stated) | inactive |

| Compound | B-score |
| --- | --- |
| COc1ccccc1Oc1ccc(N2CC(C(=O)OCC(=O)c3ccc(F)cc3)CC2=O)cc1 (configuration not stated) | inactive |
| CC(=O)c1cc(C#N)c(SCC(=O)Nc2nccs2)nc1C | inactive |
| OCCN1CCN(C(=S)c2ccc(-c3ccccc3)cc2)CC1 | inactive |
| Cc1ccc2c(c1)N(CC(=O)N1CCC(O)CC1)C(=O)CO2 | inactive |
| Cc1nc(C(=O)Nc2ccc(Cl)cc2)sc1C1(C)CC(c2ccccc2)=NO1 (configuration not stated) | inactive |
| COc1ccc(NC(=O)CN(C)C(=O)c2ccc(COc3ccccc3)o2)cc1 | inactive |
| Cc1cccc(N2CCN(C(C)C(=O)N3CCc4ccccc43)CC2)c1C (configuration not stated) | inactive |
| CCOc1ccccc1NC(=S)N1CCN(c2cccc(C)c2C)CC1 | inactive |
| COc1ccc(CC(=O)Nc2c(C(N)=O)oc3ccccc23)cc1 | inactive |
| CN=C1C=C/C(=N/N=c2\ccn(O)cc2C)C=C1C | inactive |
| O=S(=O)(c1ccc(Cl)s1)N1CCC2(CC1)OCCO2 | inactive |
| O=C(NNS(=O)(=O)c1ccccc1)c1cnn(-c2ccc(Cl)cc2)c1C(F)(F)F | inactive |
| COc1ccc(CC(=O)N[C@@H](CCSC)c2nc3ccccc3[nH]2)cc1 | inactive |
| O=C(CCN1CCCO1)N1CCCC(N2CCN(c3cccc(C(F)(F)F)c3)CC2)C1 (configuration not stated) | inactive |
| COc1cccc(NC(=O)Nc2nnc(N3CCCCC3C)s2)c1 (configuration not stated) | inactive |
| COCc1ccc(C(=O)N2CCc3c([nH]c4ccccc34)C2c2ccccn2)s1 (configuration not stated) | inactive |
| O=C(Nc1cccc2ccccc12)N1CCN(Cc2ccc3c(c2)OCO3)CC1 | inactive |
| CCCc1cc(=S)n2c([nH]c3ccccc32)c1C#N | -12.9 (active) |
| Cc1cccc(NC(=S)NCCN(C2CCCCC2)C2CCCC2)c1 | -5.75 (active) |
| Cc1cc(-n2cnc(-c3cn(C)nc3C)n2)no1 | inactive |
| O=C(c1cccc(-n2cccc2)c1)N1CCN(S(=O)(=O)c2ccc(F)cc2)CC1 | -5.32 (active) |
| O=S(=O)(c1ccc(Br)c2ccccc12)N1CCOCC1 | inactive |
| Cc1c(C(=O)N(C)CCc2cnn(C)c2)oc2c(F)cccc12 | inactive |
| CCCCCOc1ccc(CSC2=NCCN2)cc1[N+](=O)[O-] | -7.13 (active) |
| O=C(NCCCN1CCCCC1)C1CCCN(c2ncnc3c2nc2n3CCCCC2)C1 (configuration not stated) | inactive |
| CCCCN(CCCC)CC(O)Cn1c2ccccc2c(=O)c2ccccc21 (configuration not stated) | -5.74 (active) |

| Compound | B-score |
| --- | --- |
| CC(=O)Oc1cccc(C(=O)Nc2ccccc2NC(=O)c2cccc(OC(C)=O)c2)c1 | inactive |
| Cn1c(=O)cc(OCCCC(=O)N2CCN(Cc3ccc4c(c3)OCO4)CC2)c2ccccc21 | inactive |
| CN(C)CCOC(=O)C(c1ccccc1)C1(O)CCCC1 (configuration not stated) | -7.55 (active) |
| CCc1ccccc1NC(=O)CSc1nnc([C@@H](NC(=O)OC(C)(C)C)C(C)CC)o1 (some centres not stated) | inactive |
| Cc1ccc(Oc2nc(-c3ccccn3)nc3ccccc23)cc1 | inactive |
| O=C(NCCc1ccccc1)c1ccc2c(c1)N(Cc1ccccc1)CCS2 | inactive |
| O=C(CSc1cccc[n+]1[O-])c1ccc(Cl)cc1 | inactive |
| FC(F)(F)c1nc(-c2ccccc2)ncc1-c1nnnn1-c1ccccc1 | inactive |
| O=C(CN1C(=O)CSC1=O)N1CCCC(Nc2ccc(F)cc2)C1 (configuration not stated) | inactive |
| Oc1ccccc1-c1cc(-c2ccc(Cl)cc2)n[nH]1 | inactive |
| COc1ccccc1OCCNCC(O)COc1cccc2[nH]c3ccccc3c12 (configuration not stated) | -7.01 (active) |
| Cc1cccc(NC(=O)Nc2ccc3c(c2)OCO3)n1 | inactive |
| CCCCc1nc(NCc2ccccc2)c(C#N)c2c1CCCC2 | inactive |
| CC(C)[C@@H]1COC(c2cccc(C3=N[C@H](C(C)C)CO3)c2)=N1 | inactive |
| CCN(C(=O)Cc1c(C(=O)O)n(CC)c2ccccc12)c1ccccc1C | inactive |
| Cc1nnc(C)n1/N=C/c1ccc(C(C)C)cc1 | inactive |
| O=C1CN(C(=O)c2ccccc2F)C(c2ccc(F)cc2)c2cc(F)ccc2N1 (configuration not stated) | -5.3 (active) |
| CC1CC(C)CN(CCOc2cccc3ccccc23)C1 (configuration not stated) | inactive |
| CCCc1cc(=O)oc2c(C)c(OCC(=O)N3CCC(C(=O)O)CC3)ccc12 | inactive |
| CCOc1ccc(NC(=O)CSc2nncn2C)cc1 | inactive |
| Cc1ccc(S(=O)(=O)N2CCN(c3ccccc3)CC2)cc1C | inactive |
| COc1ccc(C(=O)NC2CCN(C(=O)Nc3ccc(F)cc3)CC2)cc1 | inactive |
| CC(=O)Nc1ccc(NC(=O)CN2CCCC(C)C2)c(Cl)c1 (configuration not stated) | -5.66 (active) |
| O=C1CC(c2ccccc2)=NN1c1ccc([N+](=O)[O-])cc1 | -8.01 (active) |
